# Experimental data reported in PubChem BioAssay (NCATS).
# Inconclusive results are not listed. A number with no mark means an inactive call. The source made the active and inactive calls. Calls come from the whole dose curve; as a rule, active = well fitted cell-killing curve with a large enough effect; inconclusive = small, poorly fitted or top-dose-only effect, or effect the other way; inactive = no such curve, though single readings can be large or run the other way.
# Experiment: Quantitative High-Throughput drug screen in 47 multiple myeloma cell lines against the NCATS MIPE library collection: LP1_DSMZ cell viability assay (AID 1918982); note: nearly all actives have a fitted effect of over 35% in size
# Conditions: LP1 myeloma viability, CellTiter-Glo ATP luminescence, 48 h; series mostly up to 45.8 µM; viability (% of control): at the top concentration
# Text: PI: Beverly A. Mock Ph.D.
# Laboratory of Cancer Biology and Genetics,
# Center for Cancer Research, National Cancer Institute,
# National Institute of Health, Bethesda, Maryland
# Drug resistance and disease progression are common in multiple myeloma (MM) patients, underscoring the need for new therapeutic combinations. […] We hypothesized that effective combinations would reduce MYC expression and enhance p16 activity. […] These preclinical data identify potentially useful drug combinations for evaluation in drug-resistant MM and reveal potential mechanisms of combined drug sensitivity.
# Described herein is the primary MIPE qHTS used to cherrypick compounds. Validated compounds were then further tested for potential synergistic activiy.
# [1] Peat TJ, Gaikwad SM, Dubois W, Gyabaah-Kessie N, Zhang S, Gorjifard S, Phyo Z, Andres M, Hughitt VK, Simpson RM, Miller MA, Girvin AT, Taylor A, Williams D, D'Antonio N, Zhang Y, Rajagopalan A, Flietner E, Wilson K, Zhang X, Shinn P, Klumpp-Thomas C, McKnight C, Itkin Z, Chen L, Kazandijian D, Zhang J, Michalowski AM, Simmons JK, Keats J, Thomas CJ, Mock BA. Drug combinations identified by high-throughput screening promote cell cycle transition and upregulate Smad pathways in myeloma. Cancer Lett. 2023 Aug 1;568:216284. doi: 10.1016/j.canlet.2023.216284. Epub 2023 Jun 24. PMID: 37356470; PMCID: PMC10408729.
# SEQUENCE No. (e.g., 1, 2, 3, etc.); […] (e.g., Cells, Incubation, Reagent, etc.); VALUE and DESCRIPTION.
# 1; Cells; 5 uL; white, solid bottom 1536-well Greiner assay plate.
# 2; Compounds; 23 nL; Kalypsis pin tool (Wako USA) equipped with a 1536-well pin head to transfer to the assay plates.
# 3; Incubation; 48 hours; 37C incubation.
# 4; Reagent;5uL; CellTiter Glo (Promega).
# 5; Detector; 425V; Luminescence; Viewlux PerkinElmer.
# NOTES (numbers refer to Sequence numbers above)
# 1. The cell-based screening methods employed in this study were like those previously published. Briefly, the corresponding myeloma cell lines were screened in 1,536-well plates with 500 cells, 5-uL per well for inhibition of cell viability (assessed by measuring ATP levels with CellTiterGlo).
# 2. NCATS MIPE 4.0 library of approved and investigational drugs were added using the Kalypsis pin tool. Wells treated with DMSO only for 100% viability and media only for 0% viability were used as controls.
# 3. The assay plates were covered and incubated for 48 hours in a 37C, 5% CO2 incubator with controlled humidity.
# 4. After 48 hours, CellTilter-GloTM luminescent substrate mix (Promega) reagent was added to the assay plate and plates we incubated for 5 min at room temperature.
# 5. Signal was measured as median relative luminescence units on a ViewLux (PerkinElmer) multiplate reader.
# [1] Heske CM, Davis MI, Baumgart JT, Wilson K, Gormally MV, Chen L, Zhang X, Ceribelli M, Duveau DY, Guha R, Ferrer M, Arnaldez FI, Ji J, Tran HL, Zhang Y, Mendoza A, Helman LJ, Thomas CJ. Matrix Screen Identifies Synergistic Combination of PARP Inhibitors and Nicotinamide Phosphoribosyltransferase (NAMPT) Inhibitors in Ewing Sarcoma. Clin Cancer Res. 2017 Dec 1;23(23):7301-7311. doi: 10.1158/1078-0432.CCR-17-1121. Epub 2017 Sep 12. PMID: 28899971; PMCID: PMC6636827.
# Potency is the fitted concentration of half-maximal effect.
SMILES,Potency,viability (% of control)
CC[C@H](CO)Nc1nc(NCc2ccccc2)c2ncn(C(C)C)c2n1,26.4 µM (active),–
O=C1CCC[C@@H]2[C@H]3CCC[N+]4([O-])CCC[C@@H](CN12)[C@@H]34 (stereo not given in full),–,102%
CC(=O)Nc1nc(C)c(-c2ccc(Cl)c(S(=O)(=O)NCCO)c2)s1,3.32 µM (active),–
O=C(O)CCCc1c[nH]c2ccccc12,–,102%
COc1cc2nccc(Oc3ccc(NC(=O)C4(C(=O)Nc5ccc(F)cc5)CC4)cc3)c2cc1OC,20.9 µM (active),–
O=C(CCCCCCNC(=O)c1cnc(N(c2ccccc2)c2ccccc2)nc1)NO,5.9 µM (active),–
Cc1cn2cc(C(=O)N(C)CCO)cc(N[C@@H]3CCOc4cccc(C)c43)c2n1,–,102%
C#Cc1cccc(Nc2ncnc3cc(OC)c(OCCCCCCC(=O)NO)cc23)c1,0.743 µM (active),–
Nc1ncnc2c1c(-c1cccc(OCc3ccccc3)c1)cn2C1CC(CN2CCCC2)C1 (stereo not given),5.9 µM (active),–
Cc1cc(CN2CCN(c3c(Br)cnc4nc(-c5ccc(N6CCN(C)CC6)cc5)[nH]c34)CC2)no1,26.4 µM (active),–
O=C(Nc1cc(C(F)(F)F)cc(C(F)(F)F)c1)c1cc(Cl)ccc1O,0.469 µM (active),–
Nc1ccc(S(=O)(=O)Nc2ncccn2)cc1,–,128%
CC1(C)CCC(c2ccc(Cl)cc2)=C(CN2CCN(c3ccc(C(=O)NS(=O)(=O)c4ccc(N[C@H](CCN5CCOCC5)CSc5ccccc5)c(S(=O)(=O)C(F)(F)F)c4)cc3)CC2)C1,20.9 µM (active),–
CNC(=O)c1cc(Oc2ccc(NC(=O)Nc3cc(C(C)(C)C)nn3-c3ccc4ncccc4c3)c(F)c2)ccn1,10.5 µM (active),–
Clc1ccc2ncc(-c3cccc(NC4CNC4)n3)n2c1,16.6 µM (active),–
CC(NCc1ccc2c(c1)nc(NC(=O)c1ccc(-c3cn[nH]c3)s1)n2CC(C)(C)O)C(C)(C)C (stereo not given),0.469 µM (active),–
CCCn1c(=O)c2[nH]c(-c3cnn(Cc4cccc(C(F)(F)F)c4)c3)nc2n(CC)c1=O,10.5 µM (active),–
Nc1nccc(Oc2ccc(NC(=O)c3c[nH]cc(-c4ccc(F)cc4)c3=O)cc2F)c1Cl,18.7 µM (active),–
O=C(O)[C@H](Cc1c[nH]c2ccccc12)N1C(=O)c2ccccc2C1=O,–,113% [at 92.2 µM]
C=CC(=O)Nc1cccc(Oc2nc(Nc3ccc(N4CCN(C)CC4)cc3OC)ncc2Cl)c1,20.9 µM (active),–

SMILES,Potency,viability (% of control)
O=C(O)CO.[NH2-].[NH2-].[Pt+2],–,118%
COc1ccc(C=Cc2cc(OC)c(OC)c(OC)c2)cc1O,–,37.4%
Cc1cnc(Nc2ccc(F)cc2Cl)nc1-c1c[nH]c(C(=O)N[C@H](CO)c2cccc(Cl)c2)c1,18.7 µM (active),–
CC(C)Nc1cc(C(F)(F)F)cc2nc(NC(=O)c3cccnc3)nn12,–,94.9%
CC(=O)Nc1sc2c(c1-c1nc3ccccc3s1)CNC2,18.7 µM (active),–
CCCCc1nc2cc(C=CC(=O)NO)ccc2n1CCN(CC)CC,0.0743 µM (active),–
Nc1ncnc2c1c(-c1cnc3[nH]ccc3c1)nn2C1CCCC1,0.148 µM (active),–
O=C(Nc1nc2cccc(-c3ccc(CN4CCS(=O)(=O)CC4)cc3)n2n1)C1CC1,20.9 µM (active),–
CC(C)c1nn(-c2c(Cl)cccc2Cl)c2nc(Cc3ccc(OCCO)cc3)[nH]c(=O)c12,0.132 µM (active),–
CCC1=C[C@@H]2CN(C1)Cc1c([nH]c3ccccc13)[C@@](C(=O)OC)(c1cc3c(cc1OC)N(C)[C@@H]1[C@@](O)(C(=O)OC)[C@H](OC(C)=O)[C@]4(CC)C=CCN5CC[C@]31[C@@H]54)C2,0.0332 µM (active),–
COc1ccc(OC)c(-c2nnc3ccc(-c4ccc(OC)c(O[C@@H]5CCOC5)c4)nn23)c1,14.8 µM (active),–
CC1COC2(CCN(c3nc(=O)c4cc(C(F)(F)F)cc([N+](=O)[O-])c4s3)CC2)O1 (stereo not given),–,105%
Cc1ccc(S(=O)(=O)Nc2cc(Cl)ccc2C(=O)Nc2nc(-c3ccccc3)cs2)cc1,9.35 µM (active),–
CC1=C(CO)C(=O)O[C@@H]([C@@H](C)[C@H]2CC[C@H]3[C@@H]4C[C@H]5O[C@]56[C@@H](O)C=CC(=O)[C@]6(C)[C@@H]4CC[C@]23C)C1,0.187 µM (active),–
CNC(=O)c1ccc(-c2cnc3ncc(Cc4ccc5ncccc5c4)n3n2)cc1F,–,98.3%
O=C(NCCCNc1nc(Nc2cccc(NC(=O)N3CCCC3)c2)ncc1I)c1cccs1,18.7 µM (active),–
CC(C)C[C@H](NC(=O)CNC(=O)c1cc(Cl)ccc1Cl)B(O)O,0.132 µM (active),–
CC(C)(O)c1cc2nc(-c3cnc(N)nc3)nc(N3CCOCC3)c2s1,0.0132 µM (active),–
Cc1ccc(C(=O)Nc2ccc(CN3CCN(C)CC3)c(C(F)(F)F)c2)cc1C#Cc1cnc2cccnn12,5.9 µM (active),–
CC[C@@H]1C(=O)N(C)c2cnc(Nc3ccc(C(=O)NC4CCN(C)CC4)cc3OC)nc2N1C1CCCC1,0.166 µM (active),–
